Measured values reported in PubChem BioAssay (NCATS).

These compounds were tested against Glucocorticoid receptor (Homo sapiens) (UniProt P04150) (assay: GR-GFP Redistribution (AID 450)). Settings: U2OS GR-GFP nuclear translocation, laser cytometry, 2 h; series mostly up to 20.6 µM;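 active = compounds whose dose series gives a full or clear partial fitted curve of increased nuclear translocation; inconclusive = weak partial curve or effect only at the top dose; inactive = no dose-dependent translocation response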.
Chain of Glucocorticoid receptor (Homo sapiens) (P04150 whole entry, looked up): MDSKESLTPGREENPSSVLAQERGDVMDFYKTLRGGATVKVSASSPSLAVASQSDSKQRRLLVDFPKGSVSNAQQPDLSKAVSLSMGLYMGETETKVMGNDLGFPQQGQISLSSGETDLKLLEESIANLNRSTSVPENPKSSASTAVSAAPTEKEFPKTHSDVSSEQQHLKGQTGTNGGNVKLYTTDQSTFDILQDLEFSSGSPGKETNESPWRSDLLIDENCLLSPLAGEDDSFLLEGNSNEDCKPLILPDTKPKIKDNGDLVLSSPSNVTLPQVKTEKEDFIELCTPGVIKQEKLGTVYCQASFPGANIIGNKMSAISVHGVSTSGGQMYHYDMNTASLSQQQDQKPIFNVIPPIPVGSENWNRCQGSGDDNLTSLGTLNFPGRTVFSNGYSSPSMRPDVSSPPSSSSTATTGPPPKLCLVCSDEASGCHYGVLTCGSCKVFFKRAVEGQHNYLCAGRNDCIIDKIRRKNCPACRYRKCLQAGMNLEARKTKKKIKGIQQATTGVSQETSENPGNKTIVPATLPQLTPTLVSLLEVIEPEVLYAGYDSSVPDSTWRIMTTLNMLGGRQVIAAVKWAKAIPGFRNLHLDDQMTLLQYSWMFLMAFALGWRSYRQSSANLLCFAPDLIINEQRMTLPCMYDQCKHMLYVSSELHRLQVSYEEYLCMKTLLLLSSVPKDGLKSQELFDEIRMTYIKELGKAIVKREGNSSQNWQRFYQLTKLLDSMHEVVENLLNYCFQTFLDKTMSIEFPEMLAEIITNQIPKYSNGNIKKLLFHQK
Potency is the fitted concentration of half-maximal effect.

Potency, inactive:
CCOC(=O)c1c(C)n(C)c2ccc(OC)c(NC(=O)CN3CCSCC3)c12 > 20.6 µM, CCCCCC(=O)N1CC2(C)CN(C(=O)CCCCC)CC(C)(C1)C2=O > 20.6 µM, Cc1occc1C(=O)OCC(=O)Nc1ccc(F)cc1 > 20.6 µM, CCN(CC)CCCN1C(=O)C(=O)/C(=C(/O)c2ccc(C)cc2)C1c1ccccn1 (stereo not given) > 20.6 µM, Cn1c(=O)c2c(nc(N3CCC(C(N)=O)CC3)n2CCSc2nc3ccccc3s2)n(C)c1=O > 20.6 µM, Cc1cccc(-c2nc(C#N)c(NC3CCCCC3)o2)c1 > 20.6 µM, COCCOC(=O)C1=C(C)OC(N)=C(C#N)C1c1ccco1 (stereo not given) > 20.6 µM, CCCCC(CCC(=O)Nc1ccc(C(=O)OCC)cc1)C(=O)O (stereo not given) > 20.6 µM, COc1ccc(/C(O)=C2/C(=O)C(=O)N(c3nc(C)c(C)s3)C2c2ccco2)cc1 (stereo not given) > 20.6 µM, CCOC(=O)C1CCCN(c2nc3ccccc3nc2C(C#N)C(=O)OC(C)COC)C1 (stereo not given) > 20.6 µM, COC(=O)C1=C(C)OC(N)=C(C#N)C1c1ccc(OC)c(OC)c1OC (stereo not given) > 20.6 µM, CCOc1ccc(-n2c(SCc3ccc(C#N)cc3)nnc2-c2cccnc2)cc1 > 20.6 µM, Cc1ccc(C)c(OCc2nnc(NC(=O)c3ccco3)s2)c1 > 20.6 µM, O=C(c1cccc(Cl)c1)N1CCN(C(=O)c2ccccc2F)CC1 > 20.6 µM, COc1ccccc1C1CC(c2ccc(Cl)cc2)Nc2nc(N)nn21 (stereo not given) > 20.6 µM, CC(=O)Nc1cnc2ccccc2n1 > 20.6 µM, Cc1cccc(C)c1OCC(O)CNS(=O)(=O)c1ccccc1C(=O)N1CCOCC1 (stereo not given) > 20.6 µM, Cc1cccc(-c2nnc3n2N=C(c2ccc(Br)cc2)CS3)c1 > 20.6 µM, CC1(C(=O)CSc2nc3ccccc3s2)CCC(=O)O1 (stereo not given) > 20.6 µM, Cc1nnc2n(Cc3ccccc3)c(=O)c3c4c(sc3n12)CN(Cc1ccccc1)CC4 > 20.6 µM, CCOC(=O)CSC1=C(C#N)C(c2ccc3c(c2)OCO3)CC(=O)N1 (stereo not given) > 20.6 µM, Cc1ccc(C(=O)C2=C(O)C(=O)N(c3ncccn3)C2c2ccc(Cl)cc2)o1 (stereo not given) > 20.6 µM, COc1ccccc1N(O)C1CC(=O)N(c2ccc(F)cc2)C1=O (stereo not given) > 20.6 µM, Cc1nnc(N2CCCCC2)c2ccccc12 > 20.6 µM, Cn1c(=O)c2c3c(sc2n2c(SCC(=O)c4ccccc4)nnc12)COC(C)(C)C3 > 20.6 µM, CCN(CC)CCN1C(=O)C(O)=C(C(=O)c2ccco2)C1c1ccccn1 (stereo not given) > 20.6 µM, CCCOc1ccc(/C(O)=C2/C(=O)C(=O)N(CCN(C)C)C2c2ccncc2)cc1 (stereo not given) > 20.6 µM, CC1(C)CC(NC(=O)C23CCC(C)(/C(=N/O)C2)C3(C)C)CC(C)(C)N1 (stereo not given) > 20.6 µM, Cc1ccc(N2C(=O)CC(Cn3nc(C)cc3C)C2=O)cc1 (stereo not given) > 20.6 µM, Cn1c(-n2c(-c3ccco3)nc3ccccc3c2=O)nc2ccccc21 > 20.6 µM, CCc1cccc(CC)c1N(COC)C(=O)Cn1nnc2ccccc21 > 20.6 µM, c1ccc(OCc2nn3c(-c4ccco4)nnc3s2)cc1 > 20.6 µM, COc1cccc(OC)c1C(=O)Nc1nc2ccc(S(C)(=O)=O)cc2s1 > 20.6 µM, Nc1ccc2cn[nH]c2c1 > 20.6 µM, CCc1nc(N2CCN(C(=O)c3ccccc3)CC2)c(C#N)c2c1COC(C)(C)C2 > 20.6 µM, COc1ccccc1Cn1c2nc3ccccc3nc2c2c(=O)n(CC(C)C)cnc21 > 20.6 µM, O=C1C2ON(c3ccccc3)C(c3cccnc3)C2C(=O)N1Cc1ccccc1 (stereo not given) > 20.6 µM, Cn1c(=O)c2c(nc(NCc3ccc4c(c3)OCO4)n2Cc2ccccc2Cl)n(C)c1=O > 20.6 µM, COC(=O)COn1c(SCC(=O)OC)nc2ccccc2c1=O > 20.6 µM, COc1ccc(-c2cn3ccsc3n2)cc1 > 20.6 µM
